From PubChem BioAssay come the findings set out here.

Calls of active or inactive are those of the source. Unless noted, the rule behind the calls is not given here.

In test [1] the test system is Wnt5a (protein binding on small-molecule microarray). Description: Wnt5a binders on small-molecule microarray, primary screen, biophysical, 635/667 nm fluorescence (AID 1142).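 Note: fluorescence read at 667 nm with signal to noise per printed feature.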 The note with it: 635 nm fluorescence, higher = more signal.
Test [2] can be described thus: cell viability in Huh7 cells, primary screen, cytotoxicity control for HCV replication inhibitor project, CellTiter-Glo luminescence, basal, 48 h (AID 1143).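 Note: Huh7 hepatoma cells carrying a hepatitis C replication reporter with no stimulus; test concentration not given here.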 The note with it: Huh7 HCV replicon, higher = more signal, called active from +8 up or from −8 down.
Test [3] is described as follows: P. aeruginosa biofilm formation inhibitors, primary screen, PAO1 strain, BacTiter-Glo luminescence, LB-PBS (AID 1144). The note with it: 12 h, higher = more signal.
Test [4] can be described thus: CREB reporter modulators without forskolin, primary screen, cell-based, PC12, CRE-LacZ reporter, unstimulated (AID 1145). The note with it: no forskolin, luminescence, 4.5 h, higher = more signal, called active from +8 up or from −8 down.
A short description of test [5]: CREB reporter modulators under forskolin, primary screen, cell-based, PC12, CRE-LacZ reporter, forskolin-stimulated (AID 1146).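 Note: PC12 cells with 6xCRE LacZ reporter stimulated by forskolin 10 µM; beta-galactosidase reporter signal reflecting CREB driven transcription.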 The note with it: luminescence, 4.5 h, higher = more signal, called active from +8 up or from −8 down.
Test [6] concerns the target Streptavidin (Streptomyces avidinii) (UniProt P22629). Description: streptavidin binders on small-molecule microarray, primary screen, artefact control for SMM compound annotation, biophysical, 635/667 nm fluorescence (AID 1147).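 Note: signal reflects streptavidin binding to arrayed compounds as a control protein.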 Conditions: streptavidin binding, higher = more signal.
A short description of test [7]: small-molecule binders of probe aInhba, primary screen, biochemical, small-molecule microarray, 635/667 nm fluorescence (AID 1148).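 Note: score merges 667nm spot fluorescence with signal-to-noise for antibody binding to printed compounds.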 Conditions: higher = more signal.
For test [8], the target named is Torsin-1A (Homo sapiens) (UniProt O14656). Description: torsin A binders from cell lysate, primary screen, small-molecule microarray, wild-type, 635/667 nm (AID 1149). Conditions: COS7 hTOR1A-WT lysate, 635 nm fluorescence, higher = more signal.
For test [9] the target is unchanged. The experiment in a line: small-molecule binders of mutant TOR1A in lysate, primary screen, cell lysate, small-molecule microarray, COS7 lysate, 635/667 nm fluorescence (AID 1150).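 Note: score pools 667 nm emission and signal to noise measuring lysate protein binding.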 The note with it: COS7 hTOR1A mutant lysate, 635 nm fluorescence, higher = more signal.
The test system of test [10] is Sonic hedgehog protein (Shh). Description: small-molecule binders of Shh protein, primary screen, biochemical, small-molecule microarray, 635/667 nm fluorescence (AID 1151).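 Note: Shh protein binding to compounds spotted on small-molecule microarray slides; score combines spot fluorescence intensity with signal-to-noise across triplicate slides.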 Conditions: small-molecule microarray binding, 635 nm fluorescence; higher = more signal.

Streptavidin (Streptomyces avidinii), sequence (P22629 whole entry, looked up): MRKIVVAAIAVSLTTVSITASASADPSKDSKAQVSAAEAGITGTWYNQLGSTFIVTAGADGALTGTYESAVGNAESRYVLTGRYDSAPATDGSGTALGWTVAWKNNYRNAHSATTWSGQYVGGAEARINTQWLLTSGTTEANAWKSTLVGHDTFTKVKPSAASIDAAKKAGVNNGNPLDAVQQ
Torsin-1A (Homo sapiens), sequence (O14656 whole entry, looked up): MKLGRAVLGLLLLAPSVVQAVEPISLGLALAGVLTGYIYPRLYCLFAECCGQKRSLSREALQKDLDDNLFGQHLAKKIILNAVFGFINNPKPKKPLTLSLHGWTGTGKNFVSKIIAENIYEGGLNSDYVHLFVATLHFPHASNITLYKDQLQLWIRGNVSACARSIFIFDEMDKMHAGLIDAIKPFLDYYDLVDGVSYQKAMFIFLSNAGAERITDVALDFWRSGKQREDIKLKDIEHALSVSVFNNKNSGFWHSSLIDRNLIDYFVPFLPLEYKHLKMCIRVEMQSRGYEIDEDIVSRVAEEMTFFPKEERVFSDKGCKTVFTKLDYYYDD

In the case of `C=CCC(OC(C)=O)[C@@H]1[C@@H](N(Cc2ccc(-c3ccccc3)cc2)C(=O)c2cccc3ccccc23)c2cc(OCCCO)ccc2N1C(=O)c1ccc2ccccc2n1` (stereo not given in full), the composite z-score in test [1] stood at 0.0553; in [6], 0.306; in test [7], 0.237; in the test with Torsin-1A (Homo sapiens) [8], 0.258; with Torsin-1A (Homo sapiens) [9] it was 0.0374; in test [10], 0.0754. Further, the z-score was -1.48 (inactive) in test [2], 0.321 (inactive) in [3], 1.76 (inactive) in [4] and -0.505 (inactive) in [5].
In the case of `COCCOC(=O)N1C(=O)[C@@]2(c3ccccc31)[C@H](c1ccc(OCCO)cc1)N1[C@H](c3ccccc3)[C@H](c3ccccc3)OC(=O)[C@H]1[C@@H]2C(=O)NC[C@H](O)c1ccccc1`, the composite z-score in test [1] was 0.385; in test [6], 0.258; in test [7], 0.268; in the test with Torsin-1A (Homo sapiens) [8], 1.19; with Torsin-1A (Homo sapiens) [9] it was 0.662; in [10] it was 2.04. For the same compound, the z-score in [2] was -1.49 (inactive); in [3], 0.109 (inactive); in test [4], 0.891 (inactive); in test [5], 10.1 (active).
For the compound `O=C(O)[C@@]1(Cc2ccccc2)COC(c2ccc(OCCCO)cc2)=N1`, the composite z-score in test [1] was 0.0416; in test [6], -0.345; in test [7] it was -0.252; with Torsin-1A (Homo sapiens) [8], -0.162; with Torsin-1A (Homo sapiens) [9], 1.52; in test [10], -0.555. For the same compound, the z-score in [2] was 0.621 (inactive); in test [3] it was 0.498 (inactive); in [4] it was -0.277 (inactive); in [5], 0.0685 (inactive).
Take `C=CC[C@@]1(C(=O)NCC(O)CO)N=C(c2ccc(OCCCO)cc2)O[C@@H]1c1ccccc1` (stereo not given in full): the composite z-score in test [1] is 1.19; in [6], 0.145; in test [7], 0.524; with Torsin-1A (Homo sapiens) [8], 0.373; with Torsin-1A (Homo sapiens) [9] it was 2.47; in test [10], -0.702. Also, the z-score in test [2] was -0.834 (inactive); in test [3], 0.627 (inactive); in [4], 0.685 (inactive); in [5], -0.458 (inactive).
In the case of `CC1=C2[C@@H](CCc3ccccc3)OB(O)C[C@@H]2[C@@H]2C(=O)C=CC(=O)[C@@H]2C1`, the composite z-score was 0.135 in test [1]; 0.537 in test [6]; -0.0873 in [7]; 0.355 with Torsin-1A (Homo sapiens) [8]; 0.474 in the test with Torsin-1A (Homo sapiens) [9]; 1.44 in [10]. Moreover, the z-score in [2] is -0.894 (inactive); in test [3] it was 0.0958 (inactive); in [4], 14.1 (active); in test [5], 28.4 (active).
`CC(C)C(CO)N1C(=O)[C@@H]2[C@H]3C(=O)OCC=C[C@H]3OC23C=CCN(Cn2nnc4ccccc42)C(=O)[C@@H]13` (stereo not given in full): the composite z-score was -0.257 in test [1]; -1.05 in [6]; -0.231 in [7]; -0.957 in the test with Torsin-1A (Homo sapiens) [8]; -2.27 in the test with Torsin-1A (Homo sapiens) [9]; -1 in [10]. Besides, the z-score in [2] is 0.44 (inactive); in test [3], 0.0585 (inactive); in [4] it was -0.492 (inactive); in test [5] it was -0.0021 (inactive).
For the compound `C=C(C)[C@@H]1CC=C(C(O)C2C=CC3C(=O)N(C4CCCCC4)C(=O)C3N2Nc2ccc(OC)cc2)CC1` (stereo not given in full), the composite z-score in test [1] is 0.187; in test [6], 1.12; in [7] it was -0.0521; with Torsin-1A (Homo sapiens) [8], -0.0445; with Torsin-1A (Homo sapiens) [9], 0.6; in test [10] it was 0.966. The z-score in test [2] was -1.7 (inactive); in [3], -0.645 (inactive); in [4] it was 0.369 (inactive); in [5], -0.317 (inactive).
For `CCOc1cc(C(O)C2C=CC3C(=O)NC(=O)C3N2Nc2ccccn2)ccc1O` (stereo not given), the composite z-score in test [1] was 0.342; in [6], 0.171; in test [7], -0.158; with Torsin-1A (Homo sapiens) [8], -0.0106; with Torsin-1A (Homo sapiens) [9] it was 0.12; in [10], -0.476. Also, the z-score is 0.961 (inactive) in test [2], 0.543 (inactive) in test [3], -0.333 (inactive) in [4] and 0.153 (inactive) in [5].
In the case of `CCCNC(=O)[C@@]1(Sc2ccc(C)cc2)CC(=O)N(Cc2ccccc2)[C@@H]1c1ccc(CO)cc1I`, the composite z-score was 0.308 in test [1]; 0.203 in test [6]; -0.0221 in test [7]; 0.123 with Torsin-1A (Homo sapiens) [8]; 0.485 with Torsin-1A (Homo sapiens) [9]; 1.96 in [10]. The z-score in [2] was -1.81 (inactive); in test [3], 0.029 (inactive); in test [4], 0.0655 (inactive); in [5], 1.08 (inactive).
For `O=C(Nc1cc(Br)ccc1C(=O)NCc1cccc(O)c1)c1ccccc1`, the composite z-score came out at 0.189 in [1]; 0.827 in test [6]; 0.129 in test [7]; 0.476 with Torsin-1A (Homo sapiens) [8]; 0.533 in the test with Torsin-1A (Homo sapiens) [9]; 0.349 in [10]. Moreover, the z-score in [2] is -2.32 (inactive); in [3], -0.26 (inactive); in [4], -0.374 (inactive); in [5], -0.334 (inactive).
Turning to `C[C@]12C(=O)N(CCCO)[C@@H]3C(=O)N(c4ccc(Cl)cc4)CC=CC31O[C@@H]1/C=C\CCCOC(=O)C12` (stereo not given in full), the composite z-score was -0.408 in test [1]; -1.19 in test [6]; -0.218 in [7]; -1.88 in the test with Torsin-1A (Homo sapiens) [8]; -1.13 in the test with Torsin-1A (Homo sapiens) [9]; 0.399 in test [10]. Also, the z-score in test [2] was 0.231 (inactive); in test [3], 0.993 (inactive); in test [4], -0.212 (inactive); in [5], -0.221 (inactive).
With `COC(=O)[C@H]1N=C(c2ccc(OCCCO)cc2)O[C@H]1c1ccccc1CN=[N+]=[N-]`, the composite z-score is -0.0973 in test [1]; -0.129 in [6]; 0.11 in test [7]; -1.66 in the test with Torsin-1A (Homo sapiens) [8]; -0.8 with Torsin-1A (Homo sapiens) [9]; 0.166 in test [10]. In addition, the z-score is -1.45 (inactive) in test [2], 0.446 (inactive) in [3], -0.23 (inactive) in [4] and -0.785 (inactive) in [5].
For `COCCOC(=O)N1C(=O)[C@@]2(c3cc(C#CCCO)ccc31)[C@H](c1ccc(OCCO)cc1)N1[C@H](c3ccccc3)[C@H](c3ccccc3)OC(=O)[C@H]1[C@@H]2C(=O)N1CCc2cc(OC)c(OC)cc2C1`, the composite z-score in test [1] was 0.359; in [6], 0.402; in test [7], 0.153; with Torsin-1A (Homo sapiens) [8], 0.637; with Torsin-1A (Homo sapiens) [9], 0.748; in [10], 1.37. The z-score was -0.415 (inactive) in test [2], -0.66 (inactive) in test [3], -0.231 (inactive) in test [4] and -0.196 (inactive) in test [5].
For the compound `COC(=O)[C@@]1(Cc2ccc(OC)cc2)[C@H]2c3cc(C(=O)N(C)C)n(Cc4cc(F)c(F)c(F)c4)c3C[C@H]2CN1C(=O)c1ccccc1`, the composite z-score was 0.397 in [1]; 1.63 in test [6]; 0.528 in [7]; -0.312 with Torsin-1A (Homo sapiens) [8]; 0.712 with Torsin-1A (Homo sapiens) [9]; -0.692 in test [10]. For the same compound, the z-score was -4.47 (inactive) in test [2], -0.00792 (inactive) in test [3], 1.34 (inactive) in [4] and 1.12 (inactive) in [5].
